Sampled rows, rich in hits. Any-hit rate of the full collection: about 3.1%.
GoLoco inh red = inhibitors of human Gai1-RGS12 GoLoco interaction (red fluorophore). P63096. Gai1:RGS12 GoLoco peptide FP, rhodamine, 10 min. Potency, µM (top dose mostly 61.6 µM), for inactives: at the highest dose activity, negative = inhibition, actives largely listed as inhibitors. 230,000 tested, 0.44% active. AID 880; active = well fitted inhibition curve with a large enough effect, not every such curve was filed as active; inactive = no such curve, though single readings can be large or run the other way; also: nearly all actives have a fitted effect of over 30% in size
Tau fluor cs = counter-screen for tau fibril formation inhibitors | 280,000 tested, 0.93% active | tau K18 P301L Alexa594 fluorescence, heparin fibrillization | Potency, µM (top dose mostly 57.7 µM), for the others: at the highest dose activity change, negative = decrease; also: nearly all actives have a fitted effect of over 55% in size
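Human K18 P301L tau (15 uM unlabeled plus 0.24 uM Alexa 594-labeled, final) in 100 mM sodium acetate pH 7 was mixed with compound and 20 uM heparin and incubated 6 hr at 37 C.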
TRb-SRC2 inh = TRbeta-SRC2 interaction inhibition | TRbeta-SRC2 peptide binding, fluorescence polarization; receptor liganded with 1 µM T3 | P10828 | AID 1469 | Potency, µM (titrated, usually from 106 µM), for the others: at the top dose activity change, negative = inhibition, actives largely listed as inhibitors | 280,000 tested, 0.065% active;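 also: plate controls were bound peptide for no effect and peptide without receptor for full effect; nearly all actives have a fitted effect of over 50% in size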
Target sequence (P10828 whole entry, looked up): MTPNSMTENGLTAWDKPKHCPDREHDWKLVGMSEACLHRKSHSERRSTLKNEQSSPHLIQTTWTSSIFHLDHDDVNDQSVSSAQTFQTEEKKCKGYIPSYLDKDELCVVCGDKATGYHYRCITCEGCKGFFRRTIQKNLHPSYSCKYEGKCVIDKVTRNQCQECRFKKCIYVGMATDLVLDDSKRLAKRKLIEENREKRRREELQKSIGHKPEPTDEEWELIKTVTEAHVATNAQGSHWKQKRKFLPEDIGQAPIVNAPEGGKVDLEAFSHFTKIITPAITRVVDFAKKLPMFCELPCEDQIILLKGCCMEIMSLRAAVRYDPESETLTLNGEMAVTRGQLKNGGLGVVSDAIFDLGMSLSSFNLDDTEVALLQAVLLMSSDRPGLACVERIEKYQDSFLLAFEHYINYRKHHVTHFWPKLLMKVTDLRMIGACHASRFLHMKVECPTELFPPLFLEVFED
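Binding of a 20-amino-acid Texas Red SRC2 peptide (20 nM) to TRb ligand-binding domain (0.6 uM) with agonist T3 at 1 uM was followed by fluorescence polarization after a 5 hr room-temperature incubation.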
Tau ThT inhib = inhibitors of human tau fibril formation, thioflavin T binding. P10636. recombinant tau K18 P301L (four-repeat tau fragment), heparin-induced fibrillization, ThT fluorescence. Potency, µM (titrated, usually from 57.4 µM), for the others: at the highest dose activity, negative = inhibition, most hits filed as inhibitors. 270,000 tested, 2.1% active. AID 1460; also: nearly all actives have a fitted effect of over 55% in size
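Recombinant human tau K18 fragment […] carrying P301L, 15 uM unlabeled plus 0.24 uM Alexa 594-labeled, was fibrillized with 20 uM heparin in 100 mM sodium acetate pH 7 for 6 hr at 37 C; 30 uM ThT fluorescence read after 1 hr.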
TR SRC2 fluor cs = counter-screen for TRb-SRC2 inhibitors: fluorescence interference; TRb/SRC2 Texas Red total fluorescence interference; 280,000 tested, 0.29% active; Potency, µM (doses to about 106 µM), without a hit: at the top dose fluorescence change, negative = quenching; active = well fitted curve in either direction with a large enough effect; inconclusive = small, poorly fitted or top-dose-only effect
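Human TRβ ligand-binding domain (0.6 uM) and Texas Red SRC2 peptide (20 nM) in Tris buffer with 1 uM T3 and 5% DMSO were incubated with pinned compound for 5 hr at ambient temperature. Total fluorescence was computed as S + 2P (555/632 nm).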
Tau fibril FP = blocks human tau fibril formation measured by polarization | P10636 | K18 P301L tau heparin fibrillization, Alexa594 FP, 6 h | Potency, µM (doses to about 57.7 µM), inactives show top-dose activity, negative = inhibition, actives largely listed as inhibitors | 280,000 tested, 0.39% active | AID 1468; also: nearly all actives have a fitted effect of over 55% in size
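FP of Alexa 594-tau after heparin (20 uM) induction. Substrate: human K18 P301L, 15 uM unlabeled, 0.24 uM labeled. Buffer 100 mM sodium acetate pH 7. 6 hr, 37 C.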
* marks the source's active call; other numbers are inactive results; ? = inconclusive; · = no result shown; [ ] = another dose, or the depositor's remark. Unless noted, calls follow the shape of the dose curve; as a rule, active = well fitted curve in the direction sought with a large enough effect; inconclusive = small, poorly fitted or top-dose-only effect, or another doubt; inactive = no such curve, though single readings can be large; an effect the other way counts as inactive or inconclusive. Unless noted, % is scaled to controls: 0 for no effect and ±100 for the full control effect; potency is read from the fitted curve at half-maximal effect.

SMILES	GoLoco inh red	Tau fluor cs	TRb-SRC2 inh	Tau ThT inhib	TR SRC2 fluor cs	Tau fibril FP
CC(=O)c1cccc(NC(=S)Nc2ccn(Cc3cccc4ccccc34)n2)c1	15%	-27%	-11%	-5%	2%	?
COC(=O)CC1(c2ccccc2)C(=O)c2ccccc2C1=O	2%	-12%	-12%	-8%	-3%	-4%
Cc1cc(C)c(S(=O)(=O)Nc2cccc(-c3cn4ccccc4n3)c2)c(C)c1	·	?	0%	?	-1%	?
Cc1ccc(NC(=O)c2ccc([N+](=O)[O-])o2)cc1S(=O)(=O)N1CCOCC1	6%	-9%	9%	-2%	1%	4%
CC(=O)N1[C@H](Cc2ccccc2)C=C[C@]1(C)C(=O)NCc1ccc(C)o1	-21%	-8%	1%	?	-1%	?
S=C(Nc1ccc(Cl)c(Cl)c1)NC1CCCCC1	9%	?	6%	5%	1%	?
Oc1ccc(-c2nc3ccccc3s2)c(O)c1	5%	?	8%	7%	-1%	-13%
CCOC(=O)c1c(C)[nH]c(N=Nc2ccccc2)c1C	2%	?	8%	7.9µM*	-2%	?
CN1CCC/C1=C1/C(=O)N(c2ccccc2)N=C1NC(=O)Nc1cccc(Cl)c1	6%	?	-8%	8.9µM*	-6%	?
CCOC(=O)c1nnc(-c2ccccc2)nc1NC	-4%	-9%	-1%	-12%	-7%	-10%
CCCCc1cc2c(cn1)=C(OC(=O)CCC(=O)OC)C(C)(OC(=O)CC)C(=O)C=2 (centres undefined)	-8%[14.2 µM]	4%[11.6 µM]	4%[11.2 µM]	-2%[11.5 µM]	-4%[11.2 µM]	4%[11.6 µM]
Cc1[nH]c2ccccc2c1/C=N/Nc1ccc(F)cc1F	27%	?	6%	13µM*	-10%	5%
O=C1c2ccccc2-c2nnc(-c3ccc(O)cc3)cc21	-2%	?	9%	5µM*	-14%	15%
O=S(=O)(Nc1ccc(N=Nc2ccccc2)cc1)c1ccccc1	6%	?	-2%	16µM*	-2%	?
NC(=O)C1(NC(=O)[C@@H]2CC3(CC(c4cccc(NC(=O)[C@@H]5CCC(=O)N5)c4)=NO3)CN2C(=O)c2ccccc2)CC1 (some centres undefined)	1%	4%	-10%	6%	-1%	-1%
COc1ccc(/C=N/Nc2nc3ccccc3s2)cc1O	9%	13µM*[quencher]	4%	13µM*	-10%	9%
Cc1c(C(=O)Nc2nc3ccccc3[nH]2)oc2ccccc12	13µM*	-19%	-6%	-7%	-52%	1%
CC(=O)N(/N=C1\Sc2ccccc2C1=O)c1ccc(C)cc1C	17%	-21%	6%	?	2%	5%
O=C(/C=C/Nc1ccc(F)cc1F)c1cccs1	27%	-4%	-27%	-1%	-3%	4%
CCOc1cc(/C=N/Nc2nc(-c3cccs3)c(NC(C)=O)s2)ccc1O	4%	?	5%	25µM*	-3%	-12%
COc1cc(N2CCOCC2)ncn1	5%	7%	0%	0%	3%	-6%
CCOC(=O)C1=C(c2ccccc2)O/C(=C(/C#N)C(F)(F)F)S1	10%	?	-3%	16µM*	-1%	?
CCOP(=O)(OCC)C(NC(=O)c1cc([N+](=O)[O-])cc([N+](=O)[O-])c1)C(F)(F)F (centres undefined)	-6%	?	8%	25µM*	-3%	?
